# Records with an inconclusive call do not appear. The source made the active and inactive calls. Rule for the calls, unless noted: active = hit-call score of the fitted dose curve at least 0.9, where 1 is the maximum; inconclusive = response in the unintended direction; inactive = score below 0.9.
# Key:
# THRA (gene 7067) [1] = target: THRA (gene 7067) (UniProt P10827); test: TOX21_TRA_COA_Antagonist_Followup_ratio: Tox21 Thyroid Hormone Receptor alpha Antagonism through Coactivator Recruitment Follow-Up Assay, Ratio (AID 2283953)
# Procedure, shortened: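 520:495 nm emission ratio (excitation 340 nm) reports fluorescein-SRC-2 peptide recruitment to GST-TRα LBD by TR-FRET with Tb anti-GST antibody. Values were normalized to DMSO (0%) and T3 control wells (100%); loss of signal indicated antagonism.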
# THRB (gene 7068) [2] = target: THRB (gene 7068) (UniProt P10828); test: TOX21_TRB_BLA_Antagonist_Followup_ratio: Tox21 Thyroid Hormone Receptor beta Antagonism Beta-lactamase (BLA) Follow-Up Assay, Ratio (AID 2283958)
# Procedure, shortened: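 HEK293T TRb-bla (GAL4 DBD + hTRβ LBD), 2% cs-FBS phenol red-free DMEM, 5 h attach; cpds 11-pt triplicate, 18 h 37C; CCF4-AM 2 h RT; 460/530 ratio vs DMSO; CellTiter-Glo viability same wells.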
# [3] = TOX21_TRB_BLA_Antagonist_Followup_viability: Viability Assessment in the Tox21 Thyroid Hormone Receptor beta Antagonism Beta-lactamase (BLA) Follow-Up Assay (AID 2283961)
# Procedure, shortened: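 Viability read as CellTiter-Glo ATP luminescence (loss of signal = cytotoxicity) in the same plates as the TRβ-bla readout. TRβ-LBD/GAL4 UAS-bla HEK293T cells were exposed to compounds, 11 concentrations in triplicate, for 18 h at 37C/5% CO2.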
# THRB (gene 7068) [4] = target: THRB (gene 7068) (UniProt P10828); test: TOX21_TRB_COA_Antagonist_Followup_ratio: Tox21 Thyroid Hormone Receptor beta Antagonism through Coactivator Recruitment Follow-Up Assay, Ratio (AID 2283967)
# Procedure, shortened: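 Cell-free TR-FRET coactivator recruitment with GST-tagged TRβ LBD (5.0 nM) and fluorescein-labeled SRC-2 peptide (200 nM) detected by terbium anti-GST antibody (2 nM). The 520:495 nm emission ratio was normalized to DMSO (0%) and T3 (100%).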
# [5] = target: Retinoic acid receptor RXR-alpha (Homo sapiens) (UniProt P19793); test: TOX21_TR_RXR_BLA_Antagonist_Followup_ratio: Tox21 Thyroid Hormone Receptor beta Retinoid X Receptor alpha (RXRa) Antagonism Beta-lactamase (BLA) Follow-Up Assay, Ratio (AID 2283972)
# Procedure, shortened: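 Beta-lactamase reporter readout as cleaved/uncleaved substrate ratio (460:530 nm) after 2 h substrate loading at room temperature. GAL4-RXRa bla HEK293T cells were exposed 16 h at 37C to 11-point compound series; loss of signal scored against DMSO baseline.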
# [6] = TOX21_TR_RXR_BLA_Antagonist_Followup_viability: Viability Assessment in the Tox21 Thyroid Hormone Receptor beta Retinoid X Receptor alpha (RXRa) Antagonism Beta-lactamase (BLA) Follow-Up Assay (AID 2283979)
# Procedure, shortened: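 RXRa-UAS-bla HEK293T cells seeded 2,500/well in phenol red-free DMEM with 2% charcoal-stripped FBS, attached 5 h, then exposed to compounds at 11 concentrations in triplicate for 16 h at 37C/5% CO2. Viability read by CellTiter-Glo ATP luminescence; bidirectional fit versus DMSO.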
# [7] = CCTE_Harrill_HTTr_Viability_MCF7: CCTE's 6-hour Cell Viability Assessment for the High-Throughput Transcriptomics (HTTr) Platform, in MCF-7 cells cultured in DMEM + 10% fetal bovine serum, Harrill Lab (AID 2284010; active = hit-call score of the fitted dose curve at least 0.9, where 1 is the maximum; inactive = score below 0.9)
# Procedure, shortened: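 Cells were dosed with chemicals in an eight-point dilution series, imaged 6 hours later for propidium iodide uptake, and the endpoint was analyzed by bidirectional fitting against DMSO as negative control.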
# THRA (gene 7067) [8] = target: THRA (gene 7067) (UniProt P10827); test: TOX21_TRA_COA_Agonist_Followup_ratio: Tox21 Thyroid Hormone Receptor alpha Agonism through Coactivator Recruitment Follow-Up Assay, Ratio (AID 2283948; active = hit-call score of the fitted dose curve at least 0.9, where 1 is the maximum; inactive = score below 0.9)
# Procedure, shortened: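 GST-TRa LBD 2.5 nM + 0.10% BSA + cpd; add fluorescein-SRC-2 200 nM, Tb-anti-GST 2 nM. TR-FRET ex 340, em 520/495 ratio. Norm: DMSO 0%, T3 100%; gain-of-signal fit.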
# THRB (gene 7068) [9] = target: THRB (gene 7068) (UniProt P10828); test: TOX21_TRB_BLA_Agonist_Followup_ratio: Tox21 Thyroid Hormone Receptor beta Agonism Beta-lactamase (BLA) Follow-Up Assay, Ratio (AID 2283954)
# Procedure, shortened: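 Human TRβ LBD–GAL4 DBD fusion in GeneBLAzer UAS-bla HEK293T cells; 11 concentrations in triplicate, 18 h at 37°C/5% CO2, T3 as agonist control. CCF4-AM substrate 2 h at room temperature; 460:530 nm ratio fitted for gain of signal versus DMSO.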
# THRB (gene 7068) [10] = target: THRB (gene 7068) (UniProt P10828); test: TOX21_TRB_COA_Agonist_Followup_ratio: Tox21 Thyroid Hormone Receptor beta Agonism through Coactivator Recruitment Follow-Up Assay, Ratio (AID 2283963; active = hit-call score of the fitted dose curve at least 0.9, where 1 is the maximum; inactive = score below 0.9)
# Procedure, shortened: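 Agonism is measured as coactivator recruitment in a purified-protein TR-FRET format, using GST-TRβ LBD at 5.0 nM, fluorescein-SRC-2 peptide at 200 nM and Tb-labeled anti-GST antibody at 2 nM. Values are 520:495 nm ratios relative to DMSO (0%) and T3 (100%).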
# [11] = target: Retinoic acid receptor RXR-alpha (Homo sapiens) (UniProt P19793); test: TOX21_TR_RXR_BLA_Agonist_Followup_ratio: Tox21 Thyroid Hormone Receptor beta Retinoid X Receptor alpha (RXRa) Agonism Beta-lactamase (BLA) Follow-Up Assay, Ratio (AID 2283968)
# Procedure, shortened: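 HEK293T RXRa-bla, qHTS; cpd 11-pt conc. in triplicate, 16 h 37C/5% CO2; CCF4-AM 2 h RT; ratio 460:530 nm; agonist direction vs DMSO; 9-cis retinoic acid as positive control.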
# [12] = TOX21_TR_RXR_BLA_Agonist_Followup_viability: Viability Assessment in the Tox21 Thyroid Hormone Receptor beta Retinoid X Receptor alpha (RXRa) Agonism Beta-lactamase (BLA) Follow-Up Assay (AID 2283970)
# Procedure, shortened: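 Cells: HEK293T RXRa-UAS-bla, 2,500/well; medium phenol red-free DMEM + 2% charcoal-stripped FBS; 16h, 37C/5% CO2; qHTS concentration series. Read: CellTiter-Glo luminescence (ATP); bidirectional fit, DMSO = baseline.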
# [13] = target: Nucleoli Translocation, AR (gene 367) (UniProt P10275); test: UPITT_HCI_U2OS_AR_TIF2_Nucleoli_Antagonist: University of Pittsburgh U2OS Androgen Receptor-Transcriptional Intermediary Factor 2 (AR-TIF2) Antagonism High Content Imaging Assay for Nucleoli Translocation (AID 2283997)
# Procedure, shortened: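 U2OS cells expressing RFP-tagged human AR and GFP-tagged TIF2 were imaged by high-content fluorescence microscopy for red AR signal in the nucleolar region. Compounds were screened at 20 uM final (0.2% DMSO), with activity fitted relative to DHT as baseline.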
# [14] = target: Ratio of Nucleoli Translocation and Cytoplasm, AR (gene 367) (UniProt P10275); test: UPITT_HCI_U2OS_AR_TIF2_Nucleoli_Cytoplasm_Ratio_Agonist: University of Pittsburgh U2OS Androgen Receptor-Transcriptional Intermediary Factor 2 (AR-TIF2) Agonism High Content Imaging Assay for Ratio of Nucleoli Translocation and Cytoplasm (AID 2284000);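 note: hits raise the red nucleolar to cytoplasm ratio above vehicle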
# Procedure, shortened: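 U2OS cells expressing RFP-tagged human AR and GFP-tagged TIF2 were imaged by high-content fluorescence microscopy. The endpoint is the ratio of nucleolar to cytoplasmic red fluorescence, fitted for gain of signal relative to DMSO. Concentration-response spanned 0.195 to 50 uM final (0.5% DMSO).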
# [15] = target: Ratio of Nucleoli Translocation and Cytoplasm, AR (gene 367) (UniProt P10275); test: UPITT_HCI_U2OS_AR_TIF2_Nucleoli_Cytoplasm_Ratio_Antagonist: University of Pittsburgh U2OS Androgen Receptor-Transcriptional Intermediary Factor 2 (AR-TIF2) Antagonism High Content Imaging Assay for Ratio of Nucleoli Translocation and Cytoplasm (AID 2283999);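 note: antagonists lower the DHT-driven ratio of nucleolar to cytoplasmic red signal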
# Procedure, shortened: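 Human osteosarcoma U2OS line, AR fused to RFP, coactivator TIF2 fused to GFP. Cpds 20 uM final, 0.2% DMSO (screen); 0.195–50 uM final, 0.5% DMSO (CRC). Endpoint: nucleoli/cytoplasm red signal ratio, DHT as baseline, loss-of-signal antagonist mode.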
# [16] = CCTE_Shafer_MEA_acute_spike_number: CCTE's Neural Acute Assay for Total Number of Spikes, Shafer Lab (AID 2284008; active = hit-call score of the fitted dose curve at least 0.9, where 1 is the maximum; inactive = score below 0.9)
# Procedure, shortened: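 Rat cortical cultures, DIV 13/15, 37 C. 40 min baseline rec, cpd 0.03-40 uM, 40 min post-dose rec. Band-pass 300-5000 Hz, spike threshold 8x rms; % change in spike count per well, DMSO neg ctrl, loss-of-signal fit.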
# [17] = CCTE_Shafer_MEA_acute_firing_rate_mean: CCTE's Neural Acute Assay for Mean Firing Rate, Shafer Lab (AID 2284009; active = hit-call score of the fitted dose curve at least 0.9, where 1 is the maximum; inactive = score below 0.9;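 note: analyzed for loss of signal so actives lower firing rate relative to DMSO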)
# Procedure, shortened: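 Read-out: well-mean spike rate (spikes/recording length/electrodes), % change from 40 min pre-dose baseline to 40 min with compound. Rat cortical cultures, DIV 13 or 15, 37 C; 0.03-40 uM; DMSO as negative control.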
# DIO1 (gene 1733) = test: CCTE_GLTED_hDIO1: CCTE's human Deiodinase 1 (DIO1) Inhibition Assay, Great Lakes Toxicology and Ecology Division (GLTED) Lab (AID 2283987);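 note: isolated human DIO1 enzyme in a cell-free setup rather than cells; enzyme activity read as free iodide liberated from substrate via Sandell-Kolthoff colorimetry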
# Procedure, shortened: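 Steps: human DIO1 enzyme plus test chemical, 3 h incubation; free iodide then quantified in a second Sandell-Kolthoff step by absorbance. DMSO served as negative control and baseline.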
# [18] = target: Thyroid hormone receptor alpha (Rattus norvegicus) + Thyroid hormone receptor beta (Rattus norvegicus) (UniProt P18113+P63059); test: TOX21_TR_LUC_GH3_Antagonist_Followup: Tox21 GH3 Thyroid Hormone Receptor Antagonism Luciferase Follow-Up Assay (AID 2283942)
# Procedure, shortened: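 Rat pituitary GH3 cells with a TRα/TRβ-driven luciferase reporter, 5 h attachment, then 15 concentrations (92 uM to 5nM final) plus 1.0 nM T3 agonist, 24 h at 37C/5% CO2. ONE-Glo luminescence; signal change fitted against DMSO baseline.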
# [19] = target: Nucleoli Translocation, AR (gene 367) (UniProt P10275); test: UPITT_HCI_U2OS_AR_TIF2_Nucleoli_Agonist: University of Pittsburgh U2OS Androgen Receptor-Transcriptional Intermediary Factor 2 (AR-TIF2) Agonism High Content Imaging Assay for Nucleoli Translocation (AID 2283998)
# Procedure, shortened: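 RFP-AR / GFP-TIF2 cells; cpds diluted in serum-free medium; single-point screen 20 uM final (0.2% DMSO), actives confirmed in triplicate; conc-response 0.195–50 uM final (0.5% DMSO). Readout: nucleolar red fluorescence, positive direction vs DMSO.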
# THRB (gene 7068), sequence (P10828 whole entry, looked up, the tested form may be a part): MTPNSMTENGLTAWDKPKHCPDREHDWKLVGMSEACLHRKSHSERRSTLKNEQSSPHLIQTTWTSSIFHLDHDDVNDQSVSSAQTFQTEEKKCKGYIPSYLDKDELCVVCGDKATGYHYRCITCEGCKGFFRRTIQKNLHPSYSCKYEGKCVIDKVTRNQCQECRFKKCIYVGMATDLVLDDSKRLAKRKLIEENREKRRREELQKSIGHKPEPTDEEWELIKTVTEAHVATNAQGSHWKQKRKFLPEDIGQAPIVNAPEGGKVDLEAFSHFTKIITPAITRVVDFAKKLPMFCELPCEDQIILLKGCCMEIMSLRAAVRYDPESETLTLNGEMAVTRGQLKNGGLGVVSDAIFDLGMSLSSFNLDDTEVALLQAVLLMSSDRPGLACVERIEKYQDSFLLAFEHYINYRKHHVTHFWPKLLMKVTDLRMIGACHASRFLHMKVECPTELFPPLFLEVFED
# Retinoic acid receptor RXR-alpha (Homo sapiens), sequence (P19793 whole entry, looked up, the tested form may be a part): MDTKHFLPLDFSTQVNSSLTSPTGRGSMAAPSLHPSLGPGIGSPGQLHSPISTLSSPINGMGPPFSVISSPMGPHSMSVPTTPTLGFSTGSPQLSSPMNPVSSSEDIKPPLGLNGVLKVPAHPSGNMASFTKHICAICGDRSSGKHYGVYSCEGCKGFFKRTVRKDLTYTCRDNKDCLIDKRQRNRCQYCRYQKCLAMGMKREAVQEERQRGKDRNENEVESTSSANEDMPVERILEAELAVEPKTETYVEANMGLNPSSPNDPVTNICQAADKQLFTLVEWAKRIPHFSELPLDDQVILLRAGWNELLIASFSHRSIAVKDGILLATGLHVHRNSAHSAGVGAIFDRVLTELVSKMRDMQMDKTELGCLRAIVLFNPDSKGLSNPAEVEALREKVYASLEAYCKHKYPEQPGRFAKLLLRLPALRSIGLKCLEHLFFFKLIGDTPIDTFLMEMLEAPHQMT
# THRA (gene 7067), sequence (P10827 whole entry, looked up, the tested form may be a part): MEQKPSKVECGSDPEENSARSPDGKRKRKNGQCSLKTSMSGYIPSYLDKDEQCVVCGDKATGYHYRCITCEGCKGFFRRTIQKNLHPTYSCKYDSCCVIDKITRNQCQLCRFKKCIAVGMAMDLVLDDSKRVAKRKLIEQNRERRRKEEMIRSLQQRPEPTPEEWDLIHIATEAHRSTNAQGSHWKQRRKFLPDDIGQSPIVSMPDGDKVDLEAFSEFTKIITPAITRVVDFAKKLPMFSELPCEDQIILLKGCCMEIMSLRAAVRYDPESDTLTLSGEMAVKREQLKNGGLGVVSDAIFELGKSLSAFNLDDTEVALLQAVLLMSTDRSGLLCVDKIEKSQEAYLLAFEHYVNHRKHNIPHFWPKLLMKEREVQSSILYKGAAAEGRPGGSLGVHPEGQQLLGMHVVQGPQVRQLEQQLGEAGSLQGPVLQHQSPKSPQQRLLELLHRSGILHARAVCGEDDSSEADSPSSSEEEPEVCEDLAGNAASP
# Ratio of Nucleoli Translocation and Cytoplasm, AR (gene 367), sequence (P10275 whole entry, looked up, the tested form may be a part): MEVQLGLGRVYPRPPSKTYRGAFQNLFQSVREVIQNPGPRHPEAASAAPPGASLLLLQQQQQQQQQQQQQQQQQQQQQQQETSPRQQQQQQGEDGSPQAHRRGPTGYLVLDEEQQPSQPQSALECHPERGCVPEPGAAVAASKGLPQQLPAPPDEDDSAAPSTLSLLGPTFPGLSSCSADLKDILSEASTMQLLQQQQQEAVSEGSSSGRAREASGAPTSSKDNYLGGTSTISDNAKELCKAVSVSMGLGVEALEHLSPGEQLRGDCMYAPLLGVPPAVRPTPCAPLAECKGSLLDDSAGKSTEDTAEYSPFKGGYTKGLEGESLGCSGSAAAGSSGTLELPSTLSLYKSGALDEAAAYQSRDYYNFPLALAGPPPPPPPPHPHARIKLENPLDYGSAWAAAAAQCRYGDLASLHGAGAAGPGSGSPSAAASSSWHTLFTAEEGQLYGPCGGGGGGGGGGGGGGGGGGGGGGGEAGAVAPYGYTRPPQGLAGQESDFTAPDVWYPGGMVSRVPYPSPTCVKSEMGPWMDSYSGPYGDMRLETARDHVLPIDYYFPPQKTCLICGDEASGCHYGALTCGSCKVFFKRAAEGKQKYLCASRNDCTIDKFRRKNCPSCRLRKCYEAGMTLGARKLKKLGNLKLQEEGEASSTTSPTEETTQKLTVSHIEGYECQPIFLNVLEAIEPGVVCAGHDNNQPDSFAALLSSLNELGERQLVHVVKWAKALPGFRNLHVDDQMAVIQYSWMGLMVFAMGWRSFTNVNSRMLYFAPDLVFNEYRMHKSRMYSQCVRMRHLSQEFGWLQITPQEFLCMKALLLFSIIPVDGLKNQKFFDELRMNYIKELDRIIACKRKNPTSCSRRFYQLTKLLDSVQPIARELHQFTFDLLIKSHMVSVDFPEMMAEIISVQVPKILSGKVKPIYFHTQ
# Nucleoli Translocation, AR (gene 367), sequence (P10275 whole entry, looked up): as the sequence (P10275 whole entry, looked up, the tested form may be a part) above
compound,measurement,setting,value
Cc1oncc1C(=O)Nc1ccc(C(F)(F)F)cc1,outcome,THRA (gene 7067) [1],inactive
same,outcome,THRB (gene 7068) [2],inactive
same,outcome,[3],inactive
same,outcome,THRB (gene 7068) [4],inactive
same,outcome,[5],inactive
same,outcome,[6],inactive
same,outcome,[7],inactive
NC(CO)(CO)CO,AC50,THRA (gene 7067) [8],40.6 µM (active)
same,outcome,THRB (gene 7068) [9],inactive
same,outcome,THRB (gene 7068) [10],inactive
same,outcome,[11],inactive
same,outcome,[12],inactive
CC(C)c1ccc2c(C(C)C)cc(C(C)C)c(S(=O)(=O)O)c2c1,outcome,[13],inactive
same,outcome,[14],inactive
CCCc1ccc(OC)cc1,outcome,[13],inactive
same,outcome,[15],inactive
CCO[Si](C)(OCC)OCC,outcome,[16],inactive
same,outcome,[17],inactive
CCCCCCCC/C=C\CCCCCCCC(=O)O,AC50,DIO1 (gene 1733),74 µM (active)
same,outcome,[7],inactive
c1cc(N(CC2CO2)CC2CO2)ccc1OCC1CO1 (stereo not given),AC50,[18],60.9 µM (active)
same,outcome,THRA (gene 7067) [1],inactive
same,outcome,THRB (gene 7068) [2],inactive
same,outcome,[3],inactive
same,outcome,THRB (gene 7068) [4],inactive
same,outcome,[6],inactive
Cc1ccc(N/N=c2\c(=O)cc/c(=N/Nc3ccc(S(=O)(=O)O)cc3)c2=O)c(C)c1,AC50,DIO1 (gene 1733),46.6 µM (active)
C[Si](C)O[Si](C)(C)O[Si](C)(C)O[Si](C)C,outcome,THRA (gene 7067) [8],inactive
same,outcome,THRB (gene 7068) [10],inactive
same,outcome,[11],inactive
same,outcome,[12],inactive
N=c1ccn2c(n1)O[C@H]1[C@H](O)[C@@H](CO)O[C@H]12,outcome,[18],inactive
same,outcome,THRB (gene 7068) [2],inactive
same,outcome,[3],inactive
same,outcome,THRB (gene 7068) [4],inactive
same,outcome,[6],inactive
CC(C)c1ccc2cc(C(C)C)ccc2c1,outcome,[13],inactive
same,outcome,[15],inactive
same,outcome,[14],inactive
CCCCCCCCCCCCCOP(=O)(O)O,AC50,DIO1 (gene 1733),91 µM (active)
CC/C=C\C/C=C\C/C=C\CCCCCCCC(=O)O,AC50,DIO1 (gene 1733),20.6 µM (active)
same,outcome,[7],inactive
Oc1ccc(Cl)cc1Cc1cc(Cl)ccc1O,AC50,[18],18.7 µM (active)
same,outcome,THRA (gene 7067) [1],inactive
same,AC50,THRB (gene 7068) [2],38.3 µM (active)
same,AC50,[3],23.5 µM (active)
same,AC50,THRB (gene 7068) [4],38.3 µM (active)
same,AC50,[5],38.3 µM (active)
same,AC50,[6],5.34 µM (active)
same,AC50,DIO1 (gene 1733),99.8 µM (active)
same,AC50,[13],12.1 µM (active)
same,AC50,[19],1.77 µM (active)
same,AC50,[15],16.3 µM (active)
same,outcome,[14],inactive
same,outcome,[7],inactive
